Measured values: PubChem BioAssay (Tox21)
Records with an inconclusive call do not appear. The source made the active and inactive calls. Unless noted, calls come from the whole dose curve.

Assays:
[1] = Nuclear factor erythroid 2-related factor 2/antioxidant responsive element (Nrf2/ARE) small molecule agonists: qHTS cell viability counter screen in human keratinocytes (AID 1919968; active = well fitted curve in the direction sought with a large enough effect in the repeat runs; an effect the other way counts as inactive or inconclusive; note: nearly all actives have a fitted effect of over 55% in size)
Procedure, shortened: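 KeratinoSens HaCaT cells, 1,500/well, preincubated 5 h, then exposed to compounds in DMSO for 23 h at 37 C/5% CO2. Viability read as CellTiter-Fluor fluorescence after 1 h, in the same wells as the ARE-luciferase read.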

[2] = Nuclear factor erythroid 2-related factor 2/antioxidant responsive element (Nrf2/ARE) small molecule agonists: luciferase reporter gene qHTS assay in human keratinocytes (AID 1919969); note: nearly all actives have a fitted effect of over 35% in size
[3] = biological target: Gonadotropin-releasing hormone receptor (Homo sapiens) (UniProt P30968); test: Human gonadotropin-releasing hormone receptor (GnRHR) small molecule agonists, calcium flux assay in GnRHR-HEK293 cells (AID 1920063); note: nearly all actives have a fitted effect of over 35% in size
Procedure, shortened: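 HEK293 cells stably expressing human GnRHR were dye-loaded for 1 h at 37 C. Compound was added in agonist mode and fluorescence (Ex/Em 480/540) recorded kinetically for 3 min. Fifteen concentrations, triplicates.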

[4] = biological target: KiSS-1 receptor (Homo sapiens) (UniProt Q969F8); test: Human kisspeptin (KISS1R) small molecule agonists, calcium flux assay in KISS1R-HEK293 cells (AID 1920064; active = well fitted curve in the direction sought with a large enough effect in the repeat runs; an effect the other way counts as inactive or inconclusive)
Procedure, shortened: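 HEK293 cells stably expressing human KISS1R were loaded with calcium dye for 1 h at 37 C, then given compound; fluorescence (Ex/Em 480/540) was read kinetically for 3 min. Fifteen concentrations, triplicate.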

[5] = G protein-coupled receptor (GPCR) small molecule agonists, calcium flux assay: HEK293 wild type cell line counter screen (AID 1920065)
Procedure, shortened: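 Wild-type HEK293 cells plated 18 h, loaded with calcium dye 1 h at 37 C, then compounds added in agonist mode (ATP as positive control). Kinetic fluorescence Ex/Em 480/540 recorded 3 min at 1 sec intervals; 15 concentrations, triplicate.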

[6] = p53 small molecule agonists, cell-based qHTS assay with human liver microsomes (AID 1963577)
Procedure, shortened: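 Cells carrying a p53-responsive bla reporter were rested 5 h (37 C, 5% CO2) before compound transfer. Human liver microsomes plus NADPH, 0.5 mg/mL final apiece, supplied metabolism during the 16 h 37 C exposure.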

[7] = p53 small molecule agonists, cell-based qHTS assay with rat liver microsomes (AID 1963578)
Procedure, shortened: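 Fluorescence from a beta-lactamase reporter under a p53 response element was measured after cells had been incubated 16 h at 37 C with test compound and rat liver microsomes plus NADPH (0.5 mg/mL final each).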

[8] = p53 small molecule agonists, cell-based qHTS assay with human liver microsomes: qHTS cell viability counter screen (AID 1963579); note: nearly all actives have a fitted effect of over 45% in size
Procedure, shortened: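 Seed p53RE-bla cells at 4,000 per well; incubate 5 h at 37 C; add compound, human liver microsomes and NADPH; incubate 16 h at 37 C; add CellTiter-Glo; after 30 min at room temperature, read luminescence.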

[9] = p53 small molecule agonists, cell-based qHTS assay with rat liver microsomes: qHTS cell viability counter screen (AID 1963580); note: nearly all actives have a fitted effect of over 45% in size
Procedure, shortened: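 HCT-116 p53RE-bla, 4,000 cells/well, 5 h pre-incubation; cpd + rat liver microsomes 0.5 mg/mL + NADPH 0.5 mg/mL (final); 16 h, 37 C; CellTiter-Glo, 30 min RT; luminescence.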

[10] = p53 small molecule agonists, cell-based qHTS assay: qHTS cell viability counter screen (AID 1963581); note: nearly all actives have a fitted effect of over 45% in size
Procedure, shortened: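 p53RE-bla HCT-116 cells, compounds added 5 h after plating and incubated 16 h at 37 C. Cytotoxicity measured in the same wells as intracellular ATP by CellTiter-Glo luminescence after 30 min at room temperature.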

[11] = p53 small molecule agonists, cell-based qHTS assay (AID 1963582; active = well fitted activation curve with a large enough effect in the signal ratio in the repeat runs, not every such curve was filed as active; the % refers to the signal ratio)
Procedure, shortened: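 p53RE-bla reporter cells, compounds added in DMSO after 5 h plating, incubated 16 h at 37 C. Beta-lactamase read via 2 h room-temperature LiveBLAzer B/G FRET substrate, fluorescence intensity.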

[12] = biological target: 5-hydroxytryptamine receptor 2A (Homo sapiens) (UniProt P28223); test: 5-hydroxytryptamine receptor 2A (HTR2A) small molecule antagonists, cell-based qHTS assay (AID 1963586); note: nearly all actives have a fitted effect of over 45% in size
Procedure, shortened: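 Antagonist-mode intracellular calcium assay: DOI (4 nM) added after 5 min compound pre-incubation at room temperature to dye-loaded HTR2A-CHO cells. Fluorescence followed for 3 min, sampled every second.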

[13] = biological target: 5-hydroxytryptamine receptor 2A (Homo sapiens) (UniProt P28223); test: 5-hydroxytryptamine receptor 2A (HTR2A) small molecule agonists, cell-based qHTS assay (AID 1963587); note: nearly all actives have a fitted effect of over 30% in size
Procedure, shortened: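 Kinetic calcium-flux fluorescence (2 min, 1 sec intervals) after compound addition in agonist mode. HTR2A-CHO cells were cultured 18 h, then dye-loaded 1 h at 37 C.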

[14] = biological target: Muscarinic acetylcholine receptor M1 (Homo sapiens) (UniProt P11229); test: Cholinergic receptor muscarinic 1 (CHRM1) small molecule antagonists, cell-based qHTS assay (AID 1963588); note: nearly all actives have a fitted effect of over 40% in size
Procedure, shortened: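 CHRM1-CHO calcium-flux assay, antagonist mode. Cells were seeded 18 h, dye-loaded 1 h at 37 C and given compound for 5 min at RT, then acetylcholine was added at 50nM. FDSS fluorescence was read 3 min; 15 concentrations, three runs.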

[15] = biological target: Muscarinic acetylcholine receptor M1 (Homo sapiens) (UniProt P11229); test: Cholinergic receptor muscarinic 1 (CHRM1) small molecule agonists, cell-based qHTS assay (AID 1963589); note: nearly all actives have a fitted effect of over 35% in size
Procedure, shortened: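 CHO cells stably expressing human CHRM1 were loaded with calcium dye for 1 h at 37 C, then compound was added in agonist mode. Intracellular calcium fluorescence was followed kinetically at 1 s intervals. Fifteen concentrations were tested in three independent runs.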

[16] = cAMP Responsive Elements (CRE) small molecule agonists, cell-based qHTS assay (AID 1963590)
Procedure, shortened: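 CRE-bla HEK 293T cells, 2,000/well in DMEM with 10% dialyzed FBS and 25 mM HEPES, pre-incubated 18 h at 37 C, then exposed to compound 3 h at 37 C. Beta-lactamase reporter read with LiveBLAzer B/G FRET substrate after 2 h at room temperature.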

[17] = cAMP Responsive Elements (CRE) small molecule antagonists, cell-based qHTS assay (AID 1963591; active = well fitted inhibition curve with a large enough effect in the signal ratio in the repeat runs, not every such curve was filed as active; the % refers to the signal ratio)
Procedure, shortened: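 CRE-bla HEK293T cells plated 18 h, then given compound plus NKH477 at 0.25 uM final for 3 h at 37C. Beta-lactamase reporter read with LiveBLAzer B/G FRET substrate after 2 h at room temperature.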

[18] = biological target: Beta-2 adrenergic receptor (Homo sapiens) (UniProt P07550); test: Adrenergic beta2 receptor (ADRB2) small molecule antagonists, cell-based qHTS assay (AID 1963592); note: series mostly up to about 92 µM; nearly all actives have a fitted effect of over 50% in size
Procedure, shortened: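 Cells (CHO, stable ADRB2 overexpression) incubated 18-20hr at 37C; compounds added from DMSO; agonist mix (1nM isoproterenol, 100uM IBMX, 25uM Ro-20-1724) added; 0.5hr RT; d2-cAMP and anti-cAMP-cryptate added; 1hr RT; 665/615 nm read.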

[19] = biological target: D(2) dopamine receptor (Homo sapiens) (UniProt P14416); test: Dopamine D2 receptor (DRD2) small molecule agonists, cell-based qHTS assay (AID 1963594); note: nearly all actives have a fitted effect of over 35% in size
Procedure, shortened: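 cAMP accumulation in DRD2-HEK293 cells measured by HTRF after 1 h detection; compounds added 10 min before NKH477 (200nM […]) forskolin-analogue stimulation, 30 min at room temperature, with Ro20-1724 present at 0.1 mM final.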

[20] = biological target: D(2) dopamine receptor (Homo sapiens) (UniProt P14416); test: Dopamine D2 receptor (DRD2) small molecule antagonists, cell-based qHTS assay (AID 1963595; active = well fitted inhibition curve with a large enough effect in the signal ratio in the repeat runs, with a control signal flat; the % refers to the signal ratio)
Procedure, shortened: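 In this cell-based antagonist screen, compounds act for 10 min at room temperature before a 30 min challenge with 12 nM quinpirole and 200 nM NKH477. cAMP is quantified by HTRF competition in DRD2-HEK293 cells containing 0.1 mM Ro20-1724.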

Measured: Potency

Sequence of 5-hydroxytryptamine receptor 2A (Homo sapiens) (P28223 whole entry, looked up): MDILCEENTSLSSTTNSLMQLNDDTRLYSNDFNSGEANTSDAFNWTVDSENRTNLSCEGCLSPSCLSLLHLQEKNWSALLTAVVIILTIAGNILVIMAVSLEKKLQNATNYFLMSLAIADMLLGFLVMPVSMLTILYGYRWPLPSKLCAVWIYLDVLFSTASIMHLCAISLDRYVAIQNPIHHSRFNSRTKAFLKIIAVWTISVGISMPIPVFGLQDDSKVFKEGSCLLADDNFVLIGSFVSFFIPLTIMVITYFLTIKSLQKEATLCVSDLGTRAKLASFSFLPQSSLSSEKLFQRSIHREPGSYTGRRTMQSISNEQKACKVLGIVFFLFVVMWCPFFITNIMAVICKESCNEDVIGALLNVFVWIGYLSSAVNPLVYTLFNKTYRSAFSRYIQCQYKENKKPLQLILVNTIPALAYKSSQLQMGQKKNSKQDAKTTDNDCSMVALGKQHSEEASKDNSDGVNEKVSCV
Sequence of KiSS-1 receptor (Homo sapiens) (Q969F8 whole entry, looked up): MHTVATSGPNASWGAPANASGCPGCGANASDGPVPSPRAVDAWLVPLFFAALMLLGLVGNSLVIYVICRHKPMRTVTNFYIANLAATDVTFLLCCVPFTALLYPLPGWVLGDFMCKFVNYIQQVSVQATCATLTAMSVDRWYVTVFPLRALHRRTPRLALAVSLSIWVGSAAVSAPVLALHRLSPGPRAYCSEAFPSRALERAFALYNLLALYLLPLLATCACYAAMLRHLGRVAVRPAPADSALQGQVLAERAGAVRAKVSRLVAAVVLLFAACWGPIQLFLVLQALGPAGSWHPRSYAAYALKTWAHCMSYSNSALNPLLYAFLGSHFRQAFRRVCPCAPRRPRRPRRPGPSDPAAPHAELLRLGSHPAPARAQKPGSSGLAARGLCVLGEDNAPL
Sequence of D(2) dopamine receptor (Homo sapiens) (P14416 whole entry, looked up): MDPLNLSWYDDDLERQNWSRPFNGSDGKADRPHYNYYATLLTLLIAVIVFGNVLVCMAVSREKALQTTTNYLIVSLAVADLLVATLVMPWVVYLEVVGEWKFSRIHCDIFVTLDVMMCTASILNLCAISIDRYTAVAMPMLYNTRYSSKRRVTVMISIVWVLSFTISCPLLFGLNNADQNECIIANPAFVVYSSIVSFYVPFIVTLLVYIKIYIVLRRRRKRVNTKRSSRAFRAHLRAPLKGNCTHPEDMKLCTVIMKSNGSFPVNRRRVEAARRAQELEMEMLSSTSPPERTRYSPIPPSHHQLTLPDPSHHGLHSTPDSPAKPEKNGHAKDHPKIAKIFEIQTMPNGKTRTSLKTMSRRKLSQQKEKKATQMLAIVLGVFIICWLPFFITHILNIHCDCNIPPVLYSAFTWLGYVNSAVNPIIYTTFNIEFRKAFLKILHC
Sequence of Muscarinic acetylcholine receptor M1 (Homo sapiens) (P11229 whole entry, looked up): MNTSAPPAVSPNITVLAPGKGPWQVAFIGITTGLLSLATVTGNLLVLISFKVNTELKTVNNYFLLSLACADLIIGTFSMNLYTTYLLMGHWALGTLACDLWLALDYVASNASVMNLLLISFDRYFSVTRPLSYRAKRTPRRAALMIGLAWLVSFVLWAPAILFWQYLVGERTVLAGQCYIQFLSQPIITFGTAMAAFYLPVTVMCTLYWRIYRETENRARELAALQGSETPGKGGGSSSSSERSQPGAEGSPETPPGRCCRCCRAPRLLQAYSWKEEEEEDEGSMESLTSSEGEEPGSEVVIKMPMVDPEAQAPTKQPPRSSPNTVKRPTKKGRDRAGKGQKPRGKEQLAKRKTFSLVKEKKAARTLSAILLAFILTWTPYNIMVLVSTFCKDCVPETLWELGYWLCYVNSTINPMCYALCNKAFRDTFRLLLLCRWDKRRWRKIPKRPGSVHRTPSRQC
Sequence of Gonadotropin-releasing hormone receptor (Homo sapiens) (P30968 whole entry, looked up): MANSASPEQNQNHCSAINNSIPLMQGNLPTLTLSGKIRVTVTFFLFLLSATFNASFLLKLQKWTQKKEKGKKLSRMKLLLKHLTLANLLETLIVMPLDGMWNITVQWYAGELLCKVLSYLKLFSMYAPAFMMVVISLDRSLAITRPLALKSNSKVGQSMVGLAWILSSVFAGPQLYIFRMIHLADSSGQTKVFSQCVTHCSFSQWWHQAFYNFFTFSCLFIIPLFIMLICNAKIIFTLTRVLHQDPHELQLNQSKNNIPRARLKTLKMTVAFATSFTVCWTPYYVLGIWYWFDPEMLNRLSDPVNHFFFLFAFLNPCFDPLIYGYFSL
Sequence of Beta-2 adrenergic receptor (Homo sapiens) (P07550 whole entry, looked up): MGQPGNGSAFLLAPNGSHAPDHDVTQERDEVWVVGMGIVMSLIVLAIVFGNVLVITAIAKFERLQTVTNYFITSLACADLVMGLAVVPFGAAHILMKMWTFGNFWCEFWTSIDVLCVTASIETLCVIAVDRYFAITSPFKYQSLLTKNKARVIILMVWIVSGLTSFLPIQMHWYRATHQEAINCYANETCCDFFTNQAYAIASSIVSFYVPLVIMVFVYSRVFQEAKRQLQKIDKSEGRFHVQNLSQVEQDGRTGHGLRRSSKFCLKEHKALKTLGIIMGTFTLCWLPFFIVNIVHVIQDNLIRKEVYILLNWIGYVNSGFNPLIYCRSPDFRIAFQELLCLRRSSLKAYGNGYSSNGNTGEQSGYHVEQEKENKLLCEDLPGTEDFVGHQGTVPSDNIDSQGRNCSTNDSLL

CCCCCCC=O
inactive: all assays above

COC(=O)C1CCC(C(=O)OC)CC1 (stereo not drawn)
not listed: [19]
inactive: all other assays above

CCCCCCCCO
inactive: all assays above

COCC(C)N (stereo not drawn)
inactive: all assays above

C1N2CN3CN1CN(C2)C3
inactive: all assays above

CCCCOCCO
not listed: [20]
inactive: all other assays above

c1ccc2cc(Nc3ccc(Nc4ccc5ccccc5c4)cc3)ccc2c1
inactive: all assays above
